Usually AC50 stands for the concentration giving half of the maximal activity seen.

Several values for one entry are separate records, joined by “and”; a condition that tells them apart may be missing. Identical values can stand only once. Results filed as inconclusive are left out. A structure can be active in one record and inactive in another. Activity calls are given as the source filed them. How the source made its calls: active means hit-call score of the fitted dose curve at least 0.9, where 1 is the maximum; inconclusive means response in the unintended direction; inactive means score below 0.9.

One test has as its system NCBI gene 100848466. In words: NVS_NR_bPR: NovaScreen (NVS) Nuclear Receptor Binding Assay for bovine Progextron Receptor (PR) (AID 2283343).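 On AC50: actives lower bound radioligand signal below DMSO meaning displacement of the label.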 An outline of the steps: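 Scintillation counts of bound radioligand were read 18 hours after chemical addition to membranes extracted from bovine uterus. Displacement was scored as loss of signal relative to DMSO controls. Screening began at 25 uM in duplicate.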

The target of test [1] is human Constitutive Androstane Receptor (CAR), NR1I3 (gene 9970) (UniProt Q14994). In words: NVS_NR_hCAR_Antagonist: NovaScreen (NVS) Nuclear Receptor Binding Assay for human Constitutive Androstane Receptor Antagonism (CAR) (AID 2283344). An outline of the steps:
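Single 25 uM duplicate primary screen, with concentration-series follow-up on actives. Cell-free binding format run in antagonist mode, TR-FRET signal taken 1 h post-dose; activity is signal loss relative to DMSO.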

In test [2] the target is bovine Estrogen Receptor (ER), ESR1 (gene 407238) (UniProt P49884). In words: NVS_NR_bER: NovaScreen (NVS) Nuclear Receptor Binding Assay for bovine Estrogen Receptor (ER) (AID 2283345).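 Further: actives lower the bound radioligand count which means they displace the ER ligand.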 An outline of the steps:
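Scintillation counting of displaced radioligand gave the readout; bovine uterine membrane extract supplied the receptor. Measured 18 h post-dose, normalized to DMSO baseline. Single 25 uM duplicate screen preceded concentration-response follow-up.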

Test [3] addresses Estrogen receptor (Homo sapiens) (UniProt P03372). The test can be described thus: NVS_NR_hER: NovaScreen (NVS) Nuclear Receptor Binding Assay for human Estrogen Receptor (ER) (AID 2283348). An outline of the steps: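 MCF7-derived receptor extract, radiolabelled ligand, competitive displacement. Read: scintillation counts at 18 h. DMSO = negative control/baseline. Primary 25 uM duplicate; follow-up concentration–response.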

Test [4] has the same target. In words: OT_ER_ERaERa_1440: Odyssey Thera (OT) 24-hour HEK293T Protein-Complementation Assay for Estrogen Receptor-alpha/-alpha Homodimer (AID 2283349).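 Further: hits raise fluorescence above DMSO for agonists and antagonists alike.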 A digest of the protocol:
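Cells (HEK293T) carrying the fragment-tagged ERα LBD (aa 310-547) pair are treated with chemical for 24 hours. Nuclear and/or cytoplasmic fluorescence is then quantified on a laser scanning cytometer. Activity is scored as signal gain against DMSO.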

Test [5] addresses T1, Estrogen receptor (Homo sapiens) + Estrogen receptor beta (Homo sapiens) (UniProt P03372+Q92731). The test can be described thus: OT_ER_ERaERb_0480: Odyssey Thera (OT) 8-hour HEK293T Protein-Complementation Assay for Estrogen Receptor-alpha/-beta Heterodimer (AID 2283352). An outline of the steps:
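Increase in mean fluorescence intensity, measured by laser scanning plate cytometry, reported ER-alpha/ER-beta LBD complementation in HEK293T cells after 8 h chemical exposure. DMSO served as baseline; basal signal is low, punctate and cytoplasmic.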

Test [6] has as its target T1, Estrogen receptor (Homo sapiens) + Estrogen receptor beta (Homo sapiens). The test can be described thus: OT_ER_ERaERb_1440: Odyssey Thera (OT) 24-hour HEK293T Protein-Complementation Assay for Estrogen Receptor-alpha/-beta Homodimer (AID 2283356).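 Further: heteromer of ER alpha and ER beta binding domains; hits raise reporter fluorescence and both agonists and antagonists give an increase.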 An outline of the steps:
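Heterodimerisation of ERα (aa 310-547) and ERβ (aa 263-489) ligand binding domains was tracked as fluorescence gain in stably transfected HEK293T cells following 24 h dosing, normalised to DMSO controls.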

Test [7] concerns the target bovine Gamma-Aminobutyric Acid Type A Receptor Agonist (GABAR Agonist), GABRA1 (gene 780973) (UniProt P08219). In words: NVS_LGIC_bGABAR_Agonist: NovaScreen (NVS) Ligand-Gated Ion Channel Assay for bovine Gamma-Aminobutyric Acid Type A Receptor Agonist (GABAR Agonist) (AID 2283338). A digest of the protocol: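 Radioligand binding to bovine cerebellar membranes in agonist format, read by filter-based scintillation counting after 1 h. Primary screen in duplicate at 25 uM, with actives followed in concentration series. Gain of signal versus DMSO.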

The target in test [8] is chimpanzee Androgen Receptor (AR), AR (gene 747460) (UniProt O97775). In words: NVS_NR_cAR: NovaScreen (NVS) Nuclear Receptor Binding Assay for chimpanzee Androgen Receptor (AR) (AID 2283346). An outline of the steps: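 Radioligand binding to chimpanzee AR expressed in Sf9/Sf21 cells, cell-free, measured 72 h after dosing by lysate-based scintillation counting. Loss of signal vs DMSO; initial duplicate screen at 25 uM, actives retested in concentration series.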
Sequence of chimpanzee Androgen Receptor (AR), AR (gene 747460) (O97775 whole entry, looked up): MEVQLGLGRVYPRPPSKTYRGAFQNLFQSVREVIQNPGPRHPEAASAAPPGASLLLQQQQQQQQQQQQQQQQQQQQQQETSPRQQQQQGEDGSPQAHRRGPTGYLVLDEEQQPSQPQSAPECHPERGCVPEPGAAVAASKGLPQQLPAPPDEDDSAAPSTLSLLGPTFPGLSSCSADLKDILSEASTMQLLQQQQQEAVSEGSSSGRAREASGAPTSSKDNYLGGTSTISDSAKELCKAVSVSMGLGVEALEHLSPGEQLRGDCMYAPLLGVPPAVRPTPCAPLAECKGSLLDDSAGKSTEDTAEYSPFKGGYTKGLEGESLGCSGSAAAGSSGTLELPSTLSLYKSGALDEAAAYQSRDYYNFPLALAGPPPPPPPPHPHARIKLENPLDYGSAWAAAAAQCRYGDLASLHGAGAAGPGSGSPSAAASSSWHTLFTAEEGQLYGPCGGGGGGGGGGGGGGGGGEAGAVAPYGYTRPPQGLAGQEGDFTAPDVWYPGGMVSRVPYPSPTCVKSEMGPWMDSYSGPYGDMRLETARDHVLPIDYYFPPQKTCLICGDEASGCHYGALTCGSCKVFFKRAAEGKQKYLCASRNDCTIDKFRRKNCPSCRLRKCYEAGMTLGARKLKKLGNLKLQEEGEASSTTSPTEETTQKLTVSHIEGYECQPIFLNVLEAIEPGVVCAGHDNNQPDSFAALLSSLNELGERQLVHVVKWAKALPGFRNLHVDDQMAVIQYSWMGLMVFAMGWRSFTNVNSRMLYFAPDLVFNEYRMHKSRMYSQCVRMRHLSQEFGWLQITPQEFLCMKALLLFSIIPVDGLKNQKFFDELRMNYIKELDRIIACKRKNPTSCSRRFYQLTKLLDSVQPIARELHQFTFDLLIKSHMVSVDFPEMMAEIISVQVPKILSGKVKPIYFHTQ

Test [9] has as its target Estrogen receptor beta (Homo sapiens) (UniProt Q92731). The test can be described thus: OT_ER_ERbERb_0480: Odyssey Thera (OT) 8-hour HEK293T Protein-Complementation Assay for Estrogen Receptor-beta/-beta Homodimer (AID 2283357).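 Further: active means signal gain over DMSO baseline.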 A digest of the protocol: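 Homodimerization of ER-beta LBD measured by protein-fragment complementation in HEK293T; 8 h dosing; fixed, Draq5 counterstain; fluorescence intensity gain over DMSO baseline, positive fitting direction; laser scanning cytometry.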

For test [10], the target named is Bile acid receptor (Homo sapiens) (UniProt Q96RI1). In words: NVS_NR_hFXR_Agonist: NovaScreen (NVS) Nuclear Receptor Binding Assay for human Farnesoid X Receptor Agonism (FXR) (AID 2283347). A digest of the protocol: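 Agonist-mode FXR assay read by time-resolved FRET 1 h after compound addition, using isolated human receptor protein without cells. Duplicate 25 uM single-point primary screen, concentration series for confirmed actives; DMSO as baseline.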

Test [11] deals with rat Mineralocorticoid Receptor (MR), Nr3c2 (gene 25672) (UniProt P22199). The test can be described thus: NVS_NR_rMR: NovaScreen (NVS) Nuclear Receptor Binding Assay for rat Mineralocorticoid Receptor (MR) (AID 2283355). An outline of the steps:
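Radioligand displacement, scintillation readout; tissue source adrenalectomized rat brain supernatant. Read 24 h post-dose. Screened in duplicate at 25 uM, DMSO negative control, controls on every plate; actives re-run in concentration series.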

Test [12] addresses Androgen Receptor/SRC-1 Co-activator, AR (gene 367) (UniProt P10275). In words: OT_AR_ARSRC1_0960: Odyssey Thera (OT) 16-hour HEK293T Protein-Complementation Assay for Androgen Receptor/SRC-1 Co-activator (AID 2283353).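 Further: actives raise the signal above DMSO so potency reflects increased AR and SRC-1 complex.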 An outline of the steps:
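Stable HEK293T line carries AR and SRC-1 each linked to a Venus fragment; chemicals are applied for 16 h, cells imaged at two wavelengths, and the 488 nm nucleus/cytoplasm ratio is taken as the signal, rising relative to DMSO.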

For test [13] the target is unchanged. The test can be described thus: OT_AR_ARSRC1_0480: Odyssey Thera (OT) 8-hour HEK293T Protein-Complementation Assay for Androgen Receptor/SRC-1 Co-activator (AID 2283354).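 Further: hits raise the complementation signal above DMSO so AC50 marks enhancers.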 A digest of the protocol: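 Split-Venus PCA, stable HEK293T, AR/SRC-1 fusions; 8 h exposure. Readout: 488nm N/C fluorescence ratio, ≥400 cells/image; fitted upward vs DMSO baseline.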
In test [14] the target is Bile acid receptor (Homo sapiens) (UniProt Q96RI1). In words: NVS_NR_hFXR_Antagonist: NovaScreen (NVS) Nuclear Receptor Binding Assay for human Farnesoid X Receptor Antagonism (FXR) (AID 2283350). A digest of the protocol: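 Antagonist-format time-resolved FRET binding assay with extracted human receptor protein, read 1 hour after compound addition. Compounds first screened at 25 uM in duplicate, then actives tested in concentration series, with loss of signal relative to DMSO.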

Sequence of Androgen Receptor/SRC-1 Co-activator, AR (gene 367) (P10275 whole entry, looked up, the tested form may be a part): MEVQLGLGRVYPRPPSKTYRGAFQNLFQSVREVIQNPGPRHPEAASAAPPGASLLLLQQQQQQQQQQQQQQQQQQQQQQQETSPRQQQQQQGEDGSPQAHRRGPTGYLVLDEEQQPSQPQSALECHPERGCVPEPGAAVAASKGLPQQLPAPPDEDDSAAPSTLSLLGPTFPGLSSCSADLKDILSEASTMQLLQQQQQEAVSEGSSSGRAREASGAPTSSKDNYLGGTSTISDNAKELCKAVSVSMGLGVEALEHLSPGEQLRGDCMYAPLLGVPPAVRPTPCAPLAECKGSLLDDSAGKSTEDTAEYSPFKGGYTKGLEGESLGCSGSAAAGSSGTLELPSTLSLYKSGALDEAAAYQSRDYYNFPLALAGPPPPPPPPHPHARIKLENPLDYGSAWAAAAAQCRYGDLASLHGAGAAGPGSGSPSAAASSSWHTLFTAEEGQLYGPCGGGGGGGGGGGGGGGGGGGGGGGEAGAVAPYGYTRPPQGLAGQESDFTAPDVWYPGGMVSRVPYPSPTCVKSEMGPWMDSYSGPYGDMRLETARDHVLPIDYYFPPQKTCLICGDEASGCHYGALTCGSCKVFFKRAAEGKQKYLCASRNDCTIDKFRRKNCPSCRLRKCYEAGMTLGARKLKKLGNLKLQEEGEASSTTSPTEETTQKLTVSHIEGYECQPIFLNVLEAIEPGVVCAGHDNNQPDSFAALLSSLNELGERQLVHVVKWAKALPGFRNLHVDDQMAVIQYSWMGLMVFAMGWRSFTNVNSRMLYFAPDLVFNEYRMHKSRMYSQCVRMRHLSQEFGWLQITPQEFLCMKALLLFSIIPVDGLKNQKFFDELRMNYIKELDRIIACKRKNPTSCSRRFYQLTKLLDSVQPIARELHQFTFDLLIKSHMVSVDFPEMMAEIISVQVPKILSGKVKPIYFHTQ
Sequence of Estrogen receptor beta (Homo sapiens) (Q92731 whole entry, looked up, the tested form may be a part): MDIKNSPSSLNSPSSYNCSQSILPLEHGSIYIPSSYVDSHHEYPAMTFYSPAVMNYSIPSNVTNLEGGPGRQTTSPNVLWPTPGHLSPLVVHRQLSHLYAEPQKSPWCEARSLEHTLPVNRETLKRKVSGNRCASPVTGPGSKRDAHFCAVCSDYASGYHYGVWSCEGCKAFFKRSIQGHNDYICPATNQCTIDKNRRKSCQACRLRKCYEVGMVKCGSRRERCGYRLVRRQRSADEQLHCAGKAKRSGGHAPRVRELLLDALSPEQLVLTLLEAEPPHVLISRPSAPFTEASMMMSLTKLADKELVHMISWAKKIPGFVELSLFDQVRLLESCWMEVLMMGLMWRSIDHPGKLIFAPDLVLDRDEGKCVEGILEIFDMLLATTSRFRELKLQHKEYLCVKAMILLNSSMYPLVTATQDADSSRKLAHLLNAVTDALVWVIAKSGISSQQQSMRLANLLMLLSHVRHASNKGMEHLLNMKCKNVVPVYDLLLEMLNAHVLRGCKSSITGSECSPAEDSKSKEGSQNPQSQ
Sequence of bovine Estrogen Receptor (ER), ESR1 (gene 407238) (P49884 whole entry, looked up): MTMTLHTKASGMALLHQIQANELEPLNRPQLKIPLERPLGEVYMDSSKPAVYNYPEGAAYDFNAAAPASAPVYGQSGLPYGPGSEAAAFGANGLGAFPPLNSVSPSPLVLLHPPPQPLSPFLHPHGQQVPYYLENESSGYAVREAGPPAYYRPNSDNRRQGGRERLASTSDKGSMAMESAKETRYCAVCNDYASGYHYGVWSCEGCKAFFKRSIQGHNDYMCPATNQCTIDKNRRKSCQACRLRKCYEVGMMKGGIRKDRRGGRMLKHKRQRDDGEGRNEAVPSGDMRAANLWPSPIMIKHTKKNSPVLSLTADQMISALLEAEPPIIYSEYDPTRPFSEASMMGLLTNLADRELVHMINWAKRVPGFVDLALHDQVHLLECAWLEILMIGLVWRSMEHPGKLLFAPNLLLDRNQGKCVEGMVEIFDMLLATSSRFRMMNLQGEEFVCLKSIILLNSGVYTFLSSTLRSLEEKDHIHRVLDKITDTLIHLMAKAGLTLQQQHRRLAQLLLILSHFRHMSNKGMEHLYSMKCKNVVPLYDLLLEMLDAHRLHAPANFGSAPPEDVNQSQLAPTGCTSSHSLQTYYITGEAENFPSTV
T1 sequence (P03372 whole entry, looked up, the tested form may be a part): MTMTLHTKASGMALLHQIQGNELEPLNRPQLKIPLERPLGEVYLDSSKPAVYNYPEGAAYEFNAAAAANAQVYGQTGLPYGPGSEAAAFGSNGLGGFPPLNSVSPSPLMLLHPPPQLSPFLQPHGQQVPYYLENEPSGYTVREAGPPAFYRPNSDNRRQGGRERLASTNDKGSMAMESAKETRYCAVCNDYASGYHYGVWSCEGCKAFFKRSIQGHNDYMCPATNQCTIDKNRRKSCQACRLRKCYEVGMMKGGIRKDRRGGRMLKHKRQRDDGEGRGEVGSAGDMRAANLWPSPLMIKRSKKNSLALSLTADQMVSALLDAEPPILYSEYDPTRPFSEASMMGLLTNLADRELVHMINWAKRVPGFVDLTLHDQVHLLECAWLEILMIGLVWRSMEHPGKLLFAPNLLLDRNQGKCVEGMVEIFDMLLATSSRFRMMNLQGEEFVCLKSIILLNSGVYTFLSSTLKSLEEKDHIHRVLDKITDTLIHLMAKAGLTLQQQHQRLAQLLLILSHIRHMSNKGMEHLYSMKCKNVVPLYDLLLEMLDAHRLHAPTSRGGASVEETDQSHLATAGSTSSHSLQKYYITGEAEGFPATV
T1 sequence (Q92731 whole entry, looked up, the tested form may be a part): as the sequence (Q92731 whole entry, looked up, the tested form may be a part) above
Sequence of Estrogen receptor (Homo sapiens) (P03372 whole entry, looked up): as the sequence (P03372 whole entry, looked up, the tested form may be a part) above
Sequence of human Constitutive Androstane Receptor (CAR), NR1I3 (gene 9970) (Q14994 whole entry, looked up): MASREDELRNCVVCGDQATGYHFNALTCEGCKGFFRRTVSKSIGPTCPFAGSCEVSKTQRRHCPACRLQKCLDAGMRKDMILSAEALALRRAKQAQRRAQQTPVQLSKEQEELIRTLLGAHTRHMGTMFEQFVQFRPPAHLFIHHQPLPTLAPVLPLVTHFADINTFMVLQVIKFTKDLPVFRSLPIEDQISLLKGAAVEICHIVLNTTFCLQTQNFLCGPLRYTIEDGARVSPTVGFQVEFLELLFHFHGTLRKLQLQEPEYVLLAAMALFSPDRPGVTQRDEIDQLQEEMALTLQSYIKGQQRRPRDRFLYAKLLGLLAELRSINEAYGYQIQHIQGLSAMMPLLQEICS

For `CC1(C)C(C=C(Cl)Cl)C1C(=O)OC(C#N)c1ccc(F)c(Oc2ccccc2)c1` (stereo unspecified), the molecule was classed as inactive (in the test on NCBI gene 100848466; in [1]; in test [2]; in [3]; in test [4]; in [5]). The outcome in test [6] was inactive.
`O=S(=O)(O)C(F)(F)C(F)(F)C(F)(F)C(F)(F)C(F)(F)C(F)(F)C(F)(F)C(F)(F)F`: in [7], the molecule was classed as inactive. Further, the AC50 in the test on NCBI gene 100848466 is 25 µM (active) [middle of 5 runs]; in test [8], 5.81 µM (active).
For the molecule `CC(C)(C)C(O)/C(=C\c1ccc(Cl)cc1Cl)n1cncn1` (stereo unspecified), the molecule was classed as inactive (with NCBI gene 100848466; in test [2]; in test [4]; in test [6]; in test [9]). Moreover, the AC50 in [8] was 1.51 µM (active).
Consider `Oc1cc(Cl)ccc1Oc1ccc(Cl)cc1Cl`, for which the molecule was classed as inactive (in the test on NCBI gene 100848466; in [10]; in test [11]; in [9]). The AC50 in [8] is 12.4 µM (active) and 15.3 µM (active) and 12.2 µM (active).
Regarding `COc1nn(CSP(=S)(OC)OC)c(=O)s1`, the molecule was called inactive (with NCBI gene 100848466; in test [4]; in test [5]; in test [6]; in test [9]). Also, the AC50 in test [1] was 18.3 µM (active).
For `O=C(O)C(F)(F)C(F)(F)C(F)(F)C(F)(F)C(F)(F)C(F)(F)C(F)(F)F`, the outcome (with NCBI gene 100848466; in [9]) was inactive.
For `Oc1ccc(Cl)cc1Cc1ccccc1`, the molecule was called inactive in test [7] and in test [1]. The AC50 with NCBI gene 100848466 is 12.9 µM (active) [middle of 6 runs]; in test [1], 9.68 µM (active) and 25.2 µM (active) and 25 µM (active); in [8] it was 15.3 µM (active) and 15.7 µM (active) and 19.7 µM (active); in [12], 50.5 µM (active); in test [13], 63.2 µM (active); in test [9] it was 12 µM (active).
As for `O=C1c2ccccc2C(=O)N1SC(Cl)(Cl)Cl`, the result in test [1], in [2], in test [4], in [5] and in test [9] was inactive.
Consider `N#Cc1c(Cl)c(Cl)c(Cl)c(C#N)c1Cl`, for which the outcome (with NCBI gene 100848466; in [1]; in test [2]; in [8]; in [4]; in test [14]) was inactive. For the same molecule, the result in test [6] and in [9] was inactive.
`C[C@H]1[C@H](c2ccc(Cl)cc2)SC(=O)N1C(=O)NC1CCCCC1`: the result (in the test on NCBI gene 100848466; in test [3]; in [4]; in [5]; in test [13]; in test [6]) was inactive. Further, in [9], the result was inactive. Moreover, the AC50 in [12] is 67.7 µM (active).
For `[2H]C1([2H])[n+]2ccccc2-c2cccc[n+]2C1([2H])[2H]`, the result in [7] was inactive.
As for `COP(=S)(OC)Oc1ccc([N+](=O)[O-])cc1`, the AC50 in the test on NCBI gene 100848466 was 7.33 µM (active); in test [8], 14.6 µM (active). Also, the molecule was classed as inactive in test [1], in test [14], in [5], in [6] and in test [9].

These data come from PubChem BioAssay (EPA / NIEHS).
